Screening results deposited in PubChem by SRMLSC.
Hits are enriched below; roughly 6.3% of the tested compounds scored in any of these assays.
Spn PMK inh: blocks S. pneumoniae phosphomevalonate kinase | purified PMK, PK/LDH-coupled NADH absorbance 340 nm | inhibition, % at 10 µM | AID 539 | 65,000 tested, 0.49% active;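 active = top-ranked compounds by inhibition in the single 10 µM screen, taking a fixed number of the strongest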;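 also: 0% = full reaction with DMSO carrier and 100% = background rate without enzyme reaction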
Abs 340nm: absorbance at 340 nm; compound absorbance at 340 nm, fold over control; fold change at 10 µM; 65,000 tested, under 10 active;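 active = at 10 µM dose, initial 340 nm absorbance at least 2 fold that of control wells; inactive = change under 2 fold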;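 also: initial absorbance extrapolated from kinetic A340 decline of NADH oxidation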
DPM-DC inhibit: blocks S. pneumoniae diphosphomevalonate decarboxylase; 65,000 tested, 0.49% active; purified DPM-DC, PK/LDH coupled NADH fluorescence; calls only at 10 µM;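 active = the 320 compounds with the highest percent inhibition in the single-dose primary screen, excluding strongly autofluorescent ones, cut at about 32% in these data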;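 also: kinetic rate of NADH fluorescence loss reporting ADP formed by the decarboxylase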
Fluor 339 460: intrinsic fluorescence of library compounds, ex339/em460 – biochemical, MLSMR library, data from DPM-DC assay, artefact control, profiling panel | compound autofluorescence, ex339/em460 nm, NADH buffer; stronger effect = higher value; 1 = no-compound wells, NADH background | 65,000 tested, 5.5% active | fluorescence fold increase at 10 µM;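 active = at 10 µM, mean starting fluorescence two-fold or more over control wells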;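 also: signal is the first read of a kinetic run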
NADH enzymes: inhibitors of enzymes used to reach an NAD/NADH endpoint; coupled PK/LDH NADH assays, four targets; IC50, µM (titrated, usually from 10 µM), for the others: at the top dose inhibition; 65,000 tested, 0.02% active;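 active = single-dose screening hits from any of four coupled enzyme assays that gave an IC50 when retested across doses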;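 also: the DPM-DC format reads NADH fluorescence rather than 340 nm absorbance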
MK inhibit: inhibitors of Streptococcus pneumoniae mevalonate kinase | inhibition, % at 10 µM | purified MK, PK/LDH-coupled NADH absorbance 340 nm | 65,000 tested, 0.48% active;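 active = ranked among the strongest by inhibition in the single 10 µM screen, a fixed top-ranked set picked for dose follow-up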
The depositor's hits bear a star; i = inactive; . = no result shown; + = active, no number.

SMILES	Spn PMK inh	Abs 340nm	DPM-DC inhibit	Fluor 339 460	NADH enzymes	MK inhibit
Cc1ccc(-c2noc(CCC(=O)N3CCCc4ccccc43)n2)cc1	6	1	i	0.9	9%	7
CCOC(=O)N1CCC(NC(=O)Cn2nc(Cc3ccncc3)c3ccccc3c2=O)CC1	18	1	i	1.1	9%	10
COc1cc(OC)cc(-c2nnc(Nc3nc4c(F)cccc4s3)o2)c1	11	1	.	3.4*	6%	7
Cc1ccc(-c2cn3cccnc3n2)cc1NC(=O)c1c(-c2ccccc2Cl)noc1C	10	1	.	5.2*	5%	0
COC(=O)c1c(-c2ccc(F)cc2)csc1NC(=O)c1ccco1	0	1.1	i	2*	2%	3
CCN(CC)CCCN1C(=O)C(=O)/C(=C(/O)c2ccccc2)C1c1ccccn1 (stereo not given)	7	1	i	1	2%	0
CCOc1ccccc1Oc1c(C)oc2c(CN3CCN(CCO)CC3)c(O)ccc2c1=O	9	1.1	.	3.9*	7%	5
CCc1cc(=O)oc2cc(OCC(=O)N3CCc4ccccc43)ccc12	17	1	i	3.2*	10%	2
CC(C)NC(=O)CSc1nncn1-c1ccccc1	17	1	i	1.1	6%	0
CC(C)Cn1c(N)c(C(=O)NCC2CCCO2)c2nc3ccccc3nc21 (stereo not given)	3	1.1	.	2.1*	4%	5
CCN1CCN(CC(=O)Nc2cccc(C)c2C)C(=O)C1=O	14	1	i	1.1	6%	5
CCOC(=O)C(C)Sc1nc(-c2cccs2)ccc1C#N (stereo not given)	0	1.1	.	2.2*	3%	5
O=C(C1CCCCC1)N1CCC(c2nc3c(nnn3Cc3ccccc3Cl)c(=O)[nH]2)CC1	10	1	+	1.1	6%	9
COc1ccc(C2C3=C(CC(C)(C)CC3=O)Nc3n[nH]c(C)c32)cc1 (stereo not given)	0	1.1	.	2.3*	2%	4
COc1ccc(CN(C)CCc2ccccn2)c(OC)c1OC	4	1	i	1.1	24%	68*
Cc1cccc(Cn2c(=O)c3c(nc4n3CCCN4Cc3ccccc3)n(C)c2=O)c1	8	1	i	1.1	5%	7
O=C(Cn1c(=O)c2c(ncn2Cc2ccccc2)n(Cc2ccccc2)c1=O)N1CCCC1	14	1	i	1.1	5%	0
CCC(=O)c1cc2c(C)cc(=O)oc2c(C)c1O	1	1	i	1.7	5%	7
COC(=O)c1cc2c(=O)n3ccccc3nc2n(C(C)C)c1=N	0	1	.	3.9*	2%	4
COCCNC(=O)c1cc2c(-c3ccc(Cl)cc3)nn(C)c2s1	7	1.1	.	2.2*	4%	0
Cc1cccc(N(CC(=O)NC2CCCC2)C(=O)CCCC(=O)Nc2ccccn2)c1	17	0.99	i	1.1	6%	0
CCC(=O)N1CCc2cc(S(=O)(=O)N3CCN(c4ccccn4)CC3)ccc21	9	1.1	i	1.1	4%	0
Cc1ccc(S(=O)(=O)Nc2nc3ccccc3nc2NCc2ccco2)cc1	3	1.1	i	1.6	5%	2
CCn1c(SCC(=O)c2[nH]c(C)c(C(C)=O)c2C)nnc1-c1cccs1	27*	1.1	i	1.1	11%	5
Cc1ccc2cc(C#N)c(SCC(=O)NCc3ccco3)nc2c1	10	1	i	1.2	5%	5
SMILES	Spn PMK inh	Abs 340nm	DPM-DC inhibit	Fluor 339 460	NADH enzymes	MK inhibit
O/N=C1\CCC\C1=C/c1ccco1	8	1.1	+	1.4	15%	4
Cc1cc(C(=O)N2CCN(C(=O)C3CCCO3)CC2)no1 (stereo not given)	13	1	i	1.1	6%	5
O=C(Nc1ccc2oc(-c3cccnc3)nc2c1)c1cccnc1	19	1.1	i	1.6	8%	5
COc1ccccc1NC(=O)c1c(NC(=O)c2ccco2)sc2c1CCC2	4	1.1	.	2.3*	3%	2
CCOC(=O)c1ccccc1NC(=O)CSc1nnc(COc2ccccc2C)n1C	6	1.1	i	1	3%	6
COc1ccc(N2CCN(Cc3cc(=O)oc4c3ccc3ccccc34)CC2)cc1	7	1	i	1.1	6%	10
COc1ccccc1CNC(=O)c1cnc2ccccn2c1=O	1	1.2	i	1.7	8%	7
CN(c1ccccc1C(=O)NCC1CCCO1)S(C)(=O)=O (stereo not given)	7	1	i	1.2	5%	6
O=C(NCc1cccnc1)C1CCCN(S(=O)(=O)c2ccccc2)C1 (stereo not given)	0	1	i	1.1	1%	3
Clc1ccccc1-c1nn2c(Cn3cnc4ccccc43)nnc2s1	5	1	i	1.1	5%	10
CSc1cccc(NC(=O)CSc2nc3ccccc3o2)c1	1	0.99	i	1	3%	7
Clc1ccc(C2Nc3ccccc3-n3cccc32)cc1 (stereo not given)	0	1	.	2.4*	0%	2
CCN1CCn2c3c(c4cc(Cl)ccc42)CCCC31 (stereo not given)	11	1	i	1.2	7%	9
CCN(CC)S(=O)(=O)c1ccc(C(=O)OCn2nnc3ccccc3c2=O)cc1	12	1	i	1	8%	8
Cc1ccc2cc3cc(C(=O)NCCCN4CCCCCC4)oc3nc2c1	0	1.1	.	5.1*	0%	0
CCc1c(C)c2cc(Cl)c(O)c(CN(C)C)c2oc1=O	1	1.2	.	3.7*	7%	12
COc1ccc(-c2nc(C#N)c(NCCc3ccccc3)o2)cc1OC	11	1.1	.	3.9*	12%	12
COc1ccc2cc3cc(C(=O)NCCc4ccc(OC)c(OC)c4)oc3nc2c1	10	1.1	.	4.6*	6%	1
CCC(Oc1ccccc1)C(=O)Nc1ccc(-c2nnc(-c3ccco3)o2)cc1 (stereo not given)	3	1.1	i	2.8*	15%	12
Cc1cccn2c(=O)c3cc(C(N)=S)c(=N)n(CCCOC(C)C)c3nc12	2	1	i	2*	2%	0
NC(=O)c1ccc(-c2ncc(-c3ccccc3)o2)cc1	18	1.2	.	2.1*	11%	3
CC1=C(C(=O)OCC(C)C)C(c2ccc(F)cc2)NC(=O)N1 (stereo not given)	10	1	i	1.1	4%	3
CCOC(=O)c1cccc(S(=O)(=O)N(CCO)Cc2cc3cc(OC)c(OC)cc3[nH]c2=O)c1	9	1	i	1.3	3%	0
COc1ccc(NC(=O)C2CCCCN2CC(=O)OCc2ccccc2)cc1OC (stereo not given)	17	1	i	1	6%	0
O=C1c2ccc(-c3nc4ccccc4o3)cc2C(=O)N1Cc1cccnc1	0	1.1	.	2.1*	1%	2
